A selection: hits, their analogues and other compounds. The true share with any hit is near 1.9%.
eIF4H FP inh = human eIF4H binding inhibitors, primary screen, translation initiation inhibitor project, biochemical, uHTS, fluorescence polarization; Eukaryotic translation initiation factor 4H (Homo sapiens), Q15056; AID 2012, 2009; eIF4H fluorescence polarization binding assay; inhibition, % at 35 µM; 0.94% of 290,000 active;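 further: calls also rest on retests at 20 µM and on dose response follow-up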
PERK inh = block of dimerizer-induced PERK translation repression, primary screen, PERK inhibitor project, CHO PERK-DD cells, SEAP luminescence, HTS | Eukaryotic translation initiation factor 2-alpha kinase 3 (Homo sapiens), Q9NZJ5 | CHO PERK-DD fusion, SEAP luminescence translation reporter | inhibition, % at 5.6 µM | 0.17% of 220,000 active | AID 1416, 2008;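 active means inhibition above the mean inhibition of all tested compounds plus 3 SD, set separately per screening campaign, cut at about 2.9% in these data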;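 further: PERK kinase domain activated by AP20187 dimerizer at 100 nM; 0% = DMSO with dimerizer and 100% = rapamycin at 8.4 µM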
GRK2 inh = compounds blocking aptamer binding on GRK2 – biochemical, human GRK2, bead flow cytometry, HTS, primary screen; Beta-adrenergic receptor kinase 1 (Homo sapiens), P25098; FAM-aptamer displacement from GRK2; inhibition of aptamer binding, % at 10 µM; 0.59% of 330,000 active;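 active means inhibition of aptamer binding above 40%, roughly 3 SD of noise, on plates passing a quality check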;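 further: median bead fluorescence of bound FAM aptamer so fluorescent compounds give negative values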
PABP polyA inh = PABP poly(A) RNA binding inhibitors, primary screen, biochemical, fluorescence polarization, uHTS; Polyadenylate-binding protein 1 (Homo sapiens), P11940; inhibition, % at 35 µM; 1% of 290,000 active; AID 2014, 2009;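 further: calls also rest on retests at 20 µM and on dose response follow-up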
Target sequence (P11940 whole entry, looked up): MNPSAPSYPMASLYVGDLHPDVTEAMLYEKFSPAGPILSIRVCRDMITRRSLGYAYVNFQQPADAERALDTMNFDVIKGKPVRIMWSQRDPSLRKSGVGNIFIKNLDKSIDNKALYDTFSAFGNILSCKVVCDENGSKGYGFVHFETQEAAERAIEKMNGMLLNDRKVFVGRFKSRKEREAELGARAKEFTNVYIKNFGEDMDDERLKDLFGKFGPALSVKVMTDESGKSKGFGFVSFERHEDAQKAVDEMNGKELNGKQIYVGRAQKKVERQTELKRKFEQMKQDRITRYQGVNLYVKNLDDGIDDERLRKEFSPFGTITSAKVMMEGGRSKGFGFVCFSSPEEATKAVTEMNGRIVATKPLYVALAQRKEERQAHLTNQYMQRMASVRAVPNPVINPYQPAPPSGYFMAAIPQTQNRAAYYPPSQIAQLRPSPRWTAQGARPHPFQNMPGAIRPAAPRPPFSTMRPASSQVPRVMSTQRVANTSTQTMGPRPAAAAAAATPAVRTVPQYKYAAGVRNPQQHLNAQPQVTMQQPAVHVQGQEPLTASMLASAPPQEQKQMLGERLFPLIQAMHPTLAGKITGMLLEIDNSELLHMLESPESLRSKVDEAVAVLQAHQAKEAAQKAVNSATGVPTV
MLLE-PAM2 inh = inhibitors of PABP1 MLLE–PAM2 peptide binding, primary screen, biochemical, fluorescence polarization, FITC-PAM2, GST-MLLE | AID 588489, 2011 | inhibition, % at 20 µM | Polyadenylate-binding protein 1 (Homo sapiens), P11940 | 0.36% of 360,000 active; in the data active means inhibition above about 35%, passing the limit was not always enough;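 further: plate controls were DMSO wells with GST-MLLE for no effect and wells lacking GST-MLLE protein for full effect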
GRK2 inh confirm = GRK2 aptamer-displacing inhibitors, retest, confirmation, biochemical, cherry pick 1, bead flow cytometry; shares compounds with GRK2 inh; bead-bound GRK2, FAM-aptamer displacement; aptamer displacement, % at 10 µM; 4% of 2,000 active; AID 504451, 2011;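 active means aptamer displacement above 40%, near three times the noise of non-fluorescent compounds, on plates passing quality checks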;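 further: negative values mostly reflect intrinsic compound fluorescence rather than true enhancement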
Aptamer quench SP = counter-screen for GRK2 aptamer inhibitors: fluorescent aptamer quenchers; fluorescence response (% of DMSO), % at 10 µM; Carboxyfluorescein RNA aptamer on beads, flow cytometry quenching; hits give low values; 2,000 tested, under 10 active; AID 504580; shares compounds with GRK2 inh;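 active means compounds that quench the bead-bound fluorescent RNA probe, cutting fluorescence to under half of the solvent control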;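 further: counterscreen run without GRK2 so only probe quenching by compound is measured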
GRK2 confirm 2 = GRK2 aptamer-displacing inhibitors, hit retest, confirmation, biochemical, cherry pick 2, bead flow cytometry; shares compounds with GRK2 inh; bead-bound GRK2, FAM-aptamer displacement; inhibition of aptamer binding, % at 10 µM; 360 tested, under 10 active;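 active means inhibition of aptamer binding above 40%, about triple the noise seen with nonglowing compounds, on plates passing quality control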;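 further: negative values mostly come from compounds that fluoresce themselves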
FAM quench CP2 = aptamer fluorescence quenching in GRK2 counter-screen | fluorescence response vs DMSO, % at 10 µM | shares compounds with GRK2 inh | 360 tested, under 10 active | carboxyfluorescein RNA aptamer beads, flow cytometry quenching; hits give low values;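 active means response vs DMSO under 50%, meaning signal dropped by over half, treated as fluorescence quencher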;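 further: labelled aptamer on streptavidin beads without GRK2 as a quench counter-screen; 100% = bead fluorescence of DMSO wells and lower means quenching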
The depositor's hits bear a star; i = inactive; / = not tested or not shown. Unless noted, how the calls were made is not given here.

SMILES | eIF4H FP inh | PERK inh | GRK2 inh | PABP polyA inh | MLLE-PAM2 inh | GRK2 inh confirm | Aptamer quench SP | others
O=C(CCS(=O)(=O)c1ccc(Br)cc1)Nc1ccccn1 | 27 | 1 | 14 | 10 | 7 | 4 | 99
CC1CCN(c2ccccc2NC(=S)NC(=O)c2cccs2)CC1 | -3 | 1 | 4 | -5 | 35 | / | /
CCOC(=O)c1ccc(N2C(=O)C3CCCN3C2=S)cc1 (stereo not drawn) | / | / | 42* | / | -14 | / | / | GRK2 confirm 2=-2;FAM quench CP2=103
O=C(c1cccc(C(=O)N2CCN(c3ncccn3)CC2)c1)N1CCN(c2ncccn2)CC1 | -12 | 1 | 1 | 1 | 6 | / | /
O=C(O)c1cccc(NS(=O)(=O)/C=C/c2ccccc2)c1 | -4 | 0 | 6 | 0 | 0 | / | /
O=C(Nc1nccs1)C(c1ccccc1)N1CCCCC1 (stereo not drawn) | -2 | 0 | 61* | 4 | 7 | -5 | 98
CCN(CC)S(=O)(=O)c1ccc(N2CCOCC2)c(NC(=O)CC(C)(C)C)c1 | 1 | -1 | 0 | 21 | 5 | / | /
O=C(Cn1nnc(-c2cccs2)n1)NCc1ccccc1 | -3 | 1 | 0 | -6 | 17 | / | /
CCCCNC(=O)CNC(=O)c1nn(-c2ccc(OC)c(Cl)c2)c(=O)c2ccccc12 | -16 | / | 0 | 10 | 2 | 4 | 101
CN(C)c1ccc(CNC(=O)CC[C@H]2O[C@@H](n3cnc4c(NC(=O)c5ccccc5)ncnc43)[C@H](O)[C@@H]2O)cc1 | / | / | / | / | -3 | / | /
CCc1c(O)nc(SCC(=O)NCc2ccco2)[nH]c1=O | 2 | 0 | 11 | 20 | 27 | / | / | GRK2 confirm 2=1;FAM quench CP2=107
Cc1ccc2c(c1)NC(=O)[C@@]1(C)[C@@H](c3ccccc3)[C@H]3COc4ccccc4[C@@H]3N1C2=O | / | / | / | / | 0 | / | /
c1ccc(C2Nc3ccccc3Oc3ccccc32)cc1 (stereo not drawn) | -5 | 0 | 52* | 20 | -2 | -18 | 96
O=C(O)CCCN1C(=O)/C(=C\c2ccccc2OCc2ccccc2)SC1=S | -1 | / | 2 | 12 | 12 | / | /
CC(C)Cc1nnc(NC(=O)CCS(=O)(=O)c2ccc(Cl)cc2)s1 | -8 | / | 0 | -6 | 21 | -5 | 96
COc1ccc([N+](=O)[O-])cc1N1C(=O)c2cccnc2C1=O | 4 | / | 0 | 8 | 2 | / | /
CC(Oc1ccccc1)C(=O)Nc1ccc(S(=O)(=O)N2CCN(C)CC2)cc1 (stereo not drawn) | / | / | 0 | / | -4 | / | /
COc1ccc(Cc2c(O)nc(SC)n(C(C)=O)c2=O)cc1 | 0 | 0 | 100* | -1 | -1 | -1 | 103
O=C(O)c1ccc(N2CCCC2=O)cc1 | -6 | 0 | 52* | 5 | 1 | 2 | 91
N#Cc1c(-c2cccnc2)cc(-c2ccccc2)nc1N | 1 | -1 | 0 | -8 | -9 | / | /
CC(C)CCN(C(=S)NC(=O)C1CCCCC1)c1c(N)n(Cc2ccccc2)c(=O)[nH]c1=O | -19 | 0 | 0 | -2 | 4 | / | /
COc1cc(OC)cc(C(=O)NC2CC(C)(C)NC(C)(C)C2)c1 | -15 | / | 0 | -9 | 6 | / | /
CC1CC1C(=O)OCC(=O)NNC(=O)c1ccc([N+](=O)[O-])cc1 (stereo not drawn) | / | / | 0 | / | 13 | / | /
CCOc1ccc(OCC)c(S(=O)(=O)NCc2ccccc2)c1 | -3 | / | 42* | 2 | -10 | 1 | 93
O=C(O)CC(NC(=O)C12CC3CC(CC(C3)C1)C2)c1ccc(F)cc1 (stereo not drawn) | 9 | / | 88* | 10 | -5 | 1 | 95
SMILES | eIF4H FP inh | PERK inh | GRK2 inh | PABP polyA inh | MLLE-PAM2 inh | GRK2 inh confirm | Aptamer quench SP | others
CCN(CC)CCNC(=O)CNC(=O)c1nn(-c2ccc(OC)cc2OC)c(=O)c2ccccc12 | -1 | / | 0 | 4 | 9 | -4 | 103
CCCCCC(=O)N1CC2(CC(c3cccc(NC(=O)CC(c4ccccc4)c4ccccc4)c3)=NO2)C[C@@H]1C(N)=O (stereo partly drawn) | -2 | / | 0 | -2 | 6 | / | / | GRK2 confirm 2=-19;FAM quench CP2=96
Cc1ccc(C)c(S(=O)(=O)/N=C2\C=C(NS(=O)(=O)c3ccccc3)C(=O)c3ccccc32)c1 | 16 | / | 0 | 6 | 13 | / | /
O=C(NC(NC1CCS(=O)(=O)C1)C(Cl)(Cl)Cl)c1cccc(Cl)c1 (stereo not drawn) | 4 | 0 | 51* | -7 | -3 | -1 | 95
O=C(/C=C/c1ccc(O)c(O)c1)O[C@@H]1C[C@](O)(C(=O)O)C[C@@H](O)[C@H]1O | / | / | 16 | / | 6 | -3 | 100
O=C(O)c1cc([N+](=O)[O-])cc2c1C=Cc1ccccc1O2 | 41 | / | 11 | 32 | -8 | / | /
Cc1cccc(S(=O)Cc2ccc(C(=O)N3CCOCC3)o2)c1 (stereo not drawn) | -5 | / | 0 | 3 | 5 | / | /
COc1cc(C)c2c(c1OC)C(=O)CC2 | / | / | / | / | 12 | / | /
COc1ccccc1-n1nnnc1SCC(=O)N(C)C1CCS(=O)(=O)C1 (stereo not drawn) | / | / | 0 | / | -2 | / | /
CC(C)(C)S(=O)(=O)N1Cc2cc(CO)cc(CCO)c2[C@@H]1CCO | / | / | / | / | 4 | / | /
Cc1c(NS(=O)(=O)c2cccc(C(=O)NC(C)c3ccccc3)c2)c(=O)n(-c2ccccc2)n1C (stereo not drawn) | / | / | / | / | 16 | 0 | 104
COCCCN(C(=O)c1ccco1)c1nc(-c2ccc(OC)cc2)cs1 | -1 | / | 4 | -9 | 0 | / | /
C=C(C)CSc1nc2sc3c(c2c(=O)n1-c1ccc(C)cc1)CCN(C)C3 | 0 | / | / | -12 | -20 | 0 | 101
Cc1ccc(NC(=O)c2noc3c2CCCCC3)cc1C | 6 | 0 | 100* | -14 | 18 | 0 | 99
CNc1cc(N2CCN(S(=O)(=O)N(C)C)CC2)ccc1[N+](=O)[O-] | 0 | -1 | 73* | 17 | -8 | 4 | 94
O=C(NCc1ccco1)c1nc2nc(-c3cccs3)cc(C(F)(F)F)n2n1 | 21 | 0 | 42* | 30 | 15 | 2 | 99
NC(CO)C(O)c1ccc([N+](=O)[O-])cc1 (stereo not drawn) | -6 | 1 | 98* | 4 | 8 | 1 | 99
O=C(N/N=C1\C(=O)c2cccc3cccc1c23)c1ccc(O)cc1 | 28 | 0 | 0 | 29 | -9 | / | /
Cc1ccc2nc(-c3ccccn3)c(Nc3ccccc3C)n2c1 | 0 | -2 | 84* | 18 | 14 | 0 | 99
O=C(CSc1ccc(-c2ccccn2)nn1)Nc1ccc(F)c(F)c1 | 2 | / | 0 | 8 | 5 | / | /
N=c1oc2cc(O)ccc2cc1C(=O)Nc1nc2ccccc2s1 | 11 | 1 | 30 | 7 | -48 | -2 | 94
O=C(NCc1ccccc1F)C1CCCN(S(=O)(=O)N2CCOCC2)C1 (stereo not drawn) | / | / | 3 | / | 0 | 1 | 99

Bioassay records: PubChem BioAssay, several laboratories
